Assay results from the antibiotic and cytotoxicity screens of Wong et al. (2023).
In all, about 39,000 compounds went through this assay and about 3,300 (8.5%) were called active. The full list was thinned out, with actives kept by preference.

Test system: HepG2
Experiment: cytotoxicity call (relative viability < 0.9)
Settings: 10 µM

**Q.** For `COc1ccc(S(=O)(=O)N(C)C[C@H]2Oc3ccc(NC(=O)CCCN(C)C)cc3C(=O)N([C@H](C)CO)C[C@@H]2C)cc1`, which cytotoxicity call is on record?
**A.** Its cytotoxicity call is “inactive”.

**Q.** How did the cytotoxicity call turn out when `Cc1ccc(S(=O)(=O)Nc2ccc3c(c2)C(=O)N([C@@H](C)CO)C[C@@H](C)[C@H](CN(C)C(=O)Cc2ccccc2)OCCCC[C@H](C)O3)cc1` was run?
**A.** The cytotoxicity call was “inactive”.

**Q.** Which cytotoxicity call does the source give for `Cc1noc(C)c1NC(=O)Nc1ccc2c(c1)C(=O)N([C@H](C)CO)C[C@H](C)[C@H](CN(C)S(=O)(=O)c1cn(C)cn1)O2` here?
**A.** Its cytotoxicity call is “inactive”.

**Q.** How did the cytotoxicity call turn out when `C[C@@H]1CN([C@@H](C)CO)C(=O)c2cc(NC(=O)Nc3ccc4c(c3)OCO4)ccc2O[C@@H](C)CCCCO[C@@H]1CN(C)S(=O)(=O)c1ccccc1` was run?
**A.** Its cytotoxicity call is “inactive”.

**Q.** How did the cytotoxicity call turn out when `COc1ccc(CNC(=O)C[C@@H]2C[C@@H]3c4cc(NS(=O)(=O)c5ccc(F)cc5)ccc4O[C@@H]3[C@@H](CO)O2)cc1` was run?
**A.** Its cytotoxicity call is “inactive”.

**Q.** Which cytotoxicity call does the source give for `COC1=C(N)C(=O)c2nc(-c3nc(C(=O)O)c(C)c(-c4ccc(OC)c(OC)c4O)c3N)ccc2C1=O` here?
**A.** The cytotoxicity call was “active”.

**Q.** With `COc1ccc(S(=O)(=O)N(C)C[C@@H]2Oc3c(NS(=O)(=O)c4cn(C)cn4)cccc3C(=O)N([C@H](C)CO)C[C@H]2C)cc1` as the molecule, how does the cytotoxicity call read?
**A.** The cytotoxicity call was “inactive”.

**Q.** For `CNC[C@H]1Oc2c(NS(=O)(=O)c3cn(C)cn3)cccc2C(=O)N([C@@H](C)CO)C[C@H]1C`, which cytotoxicity call is on record?
**A.** Its cytotoxicity call is “inactive”.

**Q.** For `Cc1noc(C)c1S(=O)(=O)N(C)C[C@@H]1Oc2ccc(NC(=O)Cc3cn(C)c4ccccc34)cc2CC(=O)N([C@@H](C)CO)C[C@@H]1C`, which cytotoxicity call is on record?
**A.** Its cytotoxicity call is “inactive”.

**Q.** How did the cytotoxicity call turn out when `C[C@H]1CN([C@@H](C)CO)C(=O)Cc2cc(NC(=O)c3ccncc3)ccc2O[C@@H]1CN(C)S(=O)(=O)c1ccc(F)cc1` was run?
**A.** Its cytotoxicity call is “inactive”.

**Q.** Which cytotoxicity call does the source give for `C[C@H](CO)N1C[C@H](C)[C@H](CN(C)Cc2ccc(Cl)c(Cl)c2)Oc2ccc(NS(=O)(=O)c3ccc(Cl)cc3)cc2C1=O` here?
**A.** The cytotoxicity call was “active”.

**Q.** With `CCS(=O)(=O)NCC[C@@H]1CC[C@@H](NC(=O)C2CC2)[C@@H](CO)O1` as the molecule, how does the cytotoxicity call read?
**A.** The cytotoxicity call was “inactive”.

**Q.** Which cytotoxicity call does the source give for `CO[C@H]1CN(C)C(=O)c2cc(NC(=O)C3CC3)ccc2OC[C@@H](C)N(C(=O)CN2CCOCC2)C[C@@H]1C` here?
**A.** The cytotoxicity call was “inactive”.

**Q.** For `COc1ccc(S(=O)(=O)N(C)C[C@H]2OCCCC[C@H](C)Oc3ccc(NS(=O)(=O)c4ccc(Cl)cc4)cc3C(=O)N([C@H](C)CO)C[C@@H]2C)cc1`, which cytotoxicity call is on record?
**A.** The cytotoxicity call was “active”.

**Q.** How did the cytotoxicity call turn out when `CC(C)CC#Cc1ccc2c(c1)O[C@@H](CN(C)C(=O)c1cccnc1)[C@@H](C)CN([C@H](C)CO)S2(=O)=O` was run?
**A.** Its cytotoxicity call is “inactive”.

**Q.** With `COCCN1C[C@H]2[C@H](OC)CCN(S(=O)(=O)c3cn(C)cn3)[C@H]2C1` as the molecule, how does the cytotoxicity call read?
**A.** Its cytotoxicity call is “inactive”.

**Q.** For `Cc1ccc(S(=O)(=O)Nc2ccc3c(c2)CC(=O)N([C@H](C)CO)C[C@H](C)[C@H](CN(C)Cc2ccc(C(F)(F)F)cc2)O3)cc1`, which cytotoxicity call is on record?
**A.** Its cytotoxicity call is “active”.

**Q.** For `CCOc1ccc(-n2c([C@@H](C)N(Cc3cccnc3)C(=O)Cc3ccc(OC(F)(F)F)cc3)nc3ncccc3c2=O)cc1`, which cytotoxicity call is on record?
**A.** The cytotoxicity call was “inactive”.

**Q.** How did the cytotoxicity call turn out when `CN1C(=O)c2cc(NC(=O)c3cscn3)ccc2OC[C@@H]2O[C@H](CC(=O)N3CCOCC3)CC[C@@H]21` was run?
**A.** Its cytotoxicity call is “inactive”.

**Q.** How did the cytotoxicity call turn out when `COCCOC(=O)N1C(=O)[C@@]2(c3ccccc31)[C@H](C(=O)N1CCCCCCC1)[C@H]1C(=O)O[C@H](c3ccccc3)[C@H](c3ccccc3)N1[C@@H]2c1ccccc1OCCO` was run?
**A.** Its cytotoxicity call is “inactive”.

**Q.** Which cytotoxicity call does the source give for `CC1=CC(C)(C)N(C(=O)Nc2ccc(C)cc2)c2ccccc21` here?
**A.** Its cytotoxicity call is “inactive”.

**Q.** For `C[C@@H]1CN([C@@H](C)CO)C(=O)c2cc(NC(=O)CCCCCC(=O)Nc3ccccc3N)ccc2O[C@H]1CN(C)C(=O)Nc1cccc2ccccc12`, which cytotoxicity call is on record?
**A.** The cytotoxicity call was “inactive”.

**Q.** With `C[C@@H]1CN([C@H](C)CO)C(=O)c2cc(NC(=O)Nc3ccccc3)ccc2O[C@@H]1CN(C)Cc1ccc(-c2ccccc2)cc1` as the molecule, how does the cytotoxicity call read?
**A.** The cytotoxicity call was “active”.

**Q.** For `C[C@@H]1CCCCO[C@@H](CN(C)Cc2ccc(C(F)(F)F)cc2)[C@H](C)CN([C@H](C)CO)C(=O)c2cc(NS(=O)(=O)c3cccs3)ccc2O1`, which cytotoxicity call is on record?
**A.** Its cytotoxicity call is “active”.

**Q.** For `COC(=O)C[C@](O)(CCCC(C)(C)O)C(=O)O[C@@H]1C(OC)=C[C@]23CCCN2CCc2cc4c(cc2[C@H]13)OCO4`, which cytotoxicity call is on record?
**A.** The cytotoxicity call was “active”.

**Q.** With `O=C(NCCCN1CCOCC1)Nc1ccc(Cc2ccc(NC(=O)NCCCN3CCOCC3)cc2)cc1` as the molecule, how does the cytotoxicity call read?
**A.** Its cytotoxicity call is “inactive”.

**Q.** How did the cytotoxicity call turn out when `CC(C)NC(=O)N[C@@H]1CC[C@@H](CCN)O[C@@H]1CO` was run?
**A.** Its cytotoxicity call is “inactive”.

**Q.** With `C[N+](C)(C)CCCCCCNC(=O)[C@@H]1C[C@@H]2C(=O)N[C@@H](CCCC[N+](C)(C)C)C(=O)N2[C@@H]1c1ccc(O)cc1` as the molecule, how does the cytotoxicity call read?
**A.** The cytotoxicity call was “inactive”.

**Q.** How did the cytotoxicity call turn out when `C[C@@H]1CN([C@H](C)CO)C(=O)Cc2cc(NC(=O)Nc3ccccc3)ccc2O[C@H]1CN(C)Cc1ccc(C(F)(F)F)cc1` was run?
**A.** Its cytotoxicity call is “inactive”.

**Q.** How did the cytotoxicity call turn out when `O=C(C[C@@H]1C[C@H]2c3cc(NC(=O)NC4CCCC4)ccc3O[C@H]2[C@@H](CO)O1)NCc1ccc2c(c1)OCO2` was run?
**A.** The cytotoxicity call was “inactive”.

**Q.** `O=C(Cc1ccncc1)NCC[C@@H]1CC[C@H](NC(=O)C2CCOCC2)[C@H](CO)O1` was tested. Which cytotoxicity call did it give?
**A.** The cytotoxicity call was “inactive”.

**Q.** How did the cytotoxicity call turn out when `C[C@@H]1CN([C@H](C)CO)C(=O)Cc2cc(NC(=O)C3CCCCC3)ccc2O[C@H]1CN(C)C(=O)Nc1cccc2ccccc12` was run?
**A.** Its cytotoxicity call is “inactive”.

**Q.** For `COc1ccc(S(=O)(=O)N(C)C[C@H]2Oc3ccc(NS(=O)(=O)c4cn(C)cn4)cc3CC(=O)N([C@H](C)CO)C[C@H]2C)cc1`, which cytotoxicity call is on record?
**A.** Its cytotoxicity call is “inactive”.

**Q.** Which cytotoxicity call does the source give for `C[C@H]([C@@H](N)C(=O)N[C@H](C(=O)O)[C@H]1O[C@@H](n2ccc(O)cc2=O)[C@@H](O)[C@H]1O)[C@@H](C)c1ccc(O)cn1` here?
**A.** Its cytotoxicity call is “inactive”.

**Q.** With `Cc1ccc(S(=O)(=O)N(C)C[C@@H]2Oc3ncc(C#CCC(C)C)cc3C(=O)N([C@H](C)CO)C[C@H]2C)cc1` as the molecule, how does the cytotoxicity call read?
**A.** The cytotoxicity call was “inactive”.

**Q.** With `O=C1NC(=O)C(c2cnc3ccccn23)=C1c1cn2c3c(cc(F)cc13)CN(C(=O)N1CCCCC1)CC2` as the molecule, how does the cytotoxicity call read?
**A.** The cytotoxicity call was “active”.

**Q.** With `O=C(C[C@H]1CC[C@H](NS(=O)(=O)c2ccc(F)cc2)[C@@H](CO)O1)NCc1ccc(Cl)c(Cl)c1` as the molecule, how does the cytotoxicity call read?
**A.** Its cytotoxicity call is “inactive”.
